Laboratory results: PubChem BioAssay (Tox21)
Records with an inconclusive call do not appear. Active and inactive are the calls of the source. Calls come from the whole dose curve; as a rule, active = well fitted cell-killing curve with a large enough effect in the repeat runs; inconclusive = weak or mixed curves, or effect the other way; inactive = no such curve, though single readings can be large or run the other way.

test: qHTS assay to identify small molecule agonists of the RXR signaling pathway - cell viability counter screen (AID 1159529); conditions: RXR-alpha-bla HEK293T viability, CellTiter-Glo, 16 h; series mostly up to 76.8 µM; activity change, negative = cytotoxicity: at the top concentration; note: nearly all actives have a fitted effect of over 50% in size
Description: National Center for Advancing Translational Sciences [NCATS]
NIH Chemical Genomics Center [NCGC]
U.S. Environmental Protection Agency [EPA]
National Institutes of Environmental Health Sciences [NIEHS]
National Toxicology Program [NTP]
U.S. Food and Drug Administration [FDA]
The Retinoid X receptor (RXR), a nuclear hormone receptor expressed in liver, spleen, placenta, epidermis, central nervous system. These receptors are able to form homo and heterodimers with other nuclear receptors and due to this heterodimerizing ability, RXR functions as master regulators producing diverse physiological effects. Three subtypes of RXR exist; alpha, beta and gamma. Retinoid X receptor alpha (RXR-alpha) has potential roles in metabolic signaling pathways, skin alopecia, dermal cysts, cardiac development, insulin sensitization etc. Therefore screening environmental chemicals on RXR-alpha signaling can be used for the studies focused on such therapeutic applications. For quantification of RXR-alpha ligands signaling, GeneBLAzer RXR alpha-UAS-bla HEK 293T (Life Technologies, Carlsbad, CA) cells containing a beta-lactamase reporter-gene under control of Retinoid X receptor-alpha response element were used to screen Tox21 10K library. The cytotoxicity of the Tox21 compound library against the RXR-alpha HEK 293T cell line was tested in parallel by measuring cell viability using CellTiter-Glo assay (Promega Corporation, Madison, WI) in the same wells.
Tox21 Assay Protocol Summary:
RXR-alpha HEK 293T cells were dispensed at 2,000 cells/6 uL of assay medium containing 2% charcoal-stripped FBS using a Multidrop Combi (ThermoFisher Scientific, Waltham, MA) dispenser. The assay was performed in black wall/clear-bottom 1536-well plates (Greiner Bio-One North America Inc. Monroe, NC). Tetraoctyl ammonium bromide was used as a positive control in the cytotoxicity screen. After the assay plates were incubated at 37 C and 5% CO2 for 5 hr, 23 nL of compounds dissolved in DMSO, positive control or DMSO only were transferred to the assay plate by a Pintool station (Kalypsys, San Diego, CA). The assay plates were incubated at 37 C and 5% CO2 for 16 hr. One uL of LiveBLAzer B/G FRET substrate (Life Technologies) was added using a Flying Reagent Dispenser (FRD) (Aurora Discovery, San Diego, CA) and the plates were incubated at room temperature for 2 hr. Fluorescence intensity (405 nm excitation, 460/530 nm emission) was measured using an Envision plate reader (PerkinElmer, Shelton, CT). For cytotoxicity, 4 uL/well of CellTiter-Glo reagent was added into the assay plates using an FRD. After 30 min incubation at room temperature, the luminescence intensity was measured using a ViewLux plate reader (PerkinElmer).
% is set by controls: 0 for no effect and ±100 for the full control effect.

Compound	activity change, negative = cytotoxicity
CC(=O)c1ccc(OCC(=O)N2CCCCC2)cc1	3.92% [at 35.3 µM] (inactive)
FC(F)(F)/C(=N\OCC1OCCO1)c1ccc(Cl)cc1	1.54% (inactive)
CCCCCC(=O)OCC	-0.0555% (inactive)
O=C(Nc1cccc(C2=NCCN2)c1)Nc1cccc(C2=NCCN2)c1	12.6% [at 15.8 µM] (inactive)
CCN1CN(CC)CN(CC)C1	0.505% (inactive)
O=C1OC(=O)c2ccccc21	2.16% (inactive)
O=C(O)c1c(Cl)ccc(Cl)c1Cl	-5.71% (inactive)
CC(C)(c1ccc(Oc2ccc3c(c2)C(=O)OC3=O)cc1)c1ccc(Oc2ccc3c(c2)C(=O)OC3=O)cc1	7.01% (inactive)
C=CC(C)(O)CC/C=C(\C)CC (stereo not given)	4.86% (inactive)
CC(C)CCC(=O)CCC(C)C	11.4% (inactive)
CCOC(=O)CC(CC(=O)OCC)(OC(C)=O)C(=O)OCC	-0.848% (inactive)
CC(C)C(=O)Nc1cccc(C(F)(F)F)c1	1.26% [at 35.3 µM] (inactive)
CCCCC[Si](OCC)(OCC)OCC	-9.05% (inactive)
CCNC(=O)/C=C/c1cccc(Br)c1	7.68% [at 35.3 µM] (inactive)
C[C@H](CCC(=O)NCC(=O)O)[C@H]1CC[C@H]2[C@@H]3[C@H](O)C[C@@H]4C[C@H](O)CC[C@]4(C)[C@H]3C[C@H](O)[C@]12C	-0.993% (inactive)
CCCCC/C=C/CC(=O)OC	-1.45% (inactive)
CCN(Cc1cccc(S(=O)(=O)O)c1)c1ccccc1	7.06% (inactive)
CCCC(C)CC (stereo not given)	-0.867% (inactive)
Cc1cc(O)c2c(c1)C(=O)c1cccc(O)c1C2=O	-11.6% [at 35.3 µM] (inactive)
CCC1COC(=O)O1 (stereo not given)	3.4% (inactive)

Compound	activity change, negative = cytotoxicity
CC1=NN(c2ccc(S(=O)(=O)O)cc2)C(=O)C1N=Nc1ccccc1 (stereo not given)	-2.26% (inactive)
C=CCOC(=O)c1ccc(C(=O)OCC=C)c(C(=O)OCC=C)c1	-14.5% (inactive)
Cc1cccc(NC(=S)N(C)C)c1	5.38% (inactive)
Cc1cccc(Nc2ccncc2S(=O)(=O)NC(=O)NC(C)C)c1	26% [at 35.3 µM] (inactive)
CC(=O)c1ccc2c(c1)CCCC2	-1.31% (inactive)
C=COCCOCCOC=C	10.6% (inactive)
CCCCC(CC)C(=O)OC(C)C (stereo not given)	0.324% (inactive)
BrC/C=C/CBr	-1.93% [at 15.8 µM] (inactive)
CCc1nccnc1C	6.48% (inactive)
COc1cc([N+](=O)[O-])ccc1N	2.86% (inactive)
N#CCCOCCOCCC#N	7.1% (inactive)
CC(C)CCCC(C)CC=O (stereo not given)	3.38% (inactive)
O=C(O)c1ccc(OCCN2CCCCC2)cc1	-0.0745% [at 35.3 µM] (inactive)
CC(=O)OCCCc1ccccc1	-3.01% (inactive)
C[C@H](CCC(=O)O)[C@H]1CC[C@H]2[C@@H]3[C@H](O)C[C@@H]4C[C@H](O)CC[C@]4(C)[C@H]3C[C@H](O)[C@]12C	0.124% [at 35.3 µM] (inactive)
CCCCC(=O)N(C)C	12.2% (inactive)
NS(=O)(=O)c1ccccc1OC(F)(F)F	11.9% (inactive)
CCCCCC1Nc2cc(C(F)(F)F)c(S(N)(=O)=O)cc2S(=O)(=O)N1 (stereo not given)	5.34% [at 35.3 µM] (inactive)
C=C(C)C(=O)OC1CC(C)CC(C)(C)C1 (stereo not given)	15.7% (inactive)
CCCCCN(CCCOC)C(=O)C(CCC(=O)O)NC(=O)c1ccc(Cl)c(Cl)c1 (stereo not given)	5.79% [at 35.3 µM] (inactive)
